A selection: hits, their analogues and other compounds. The true share with any hit is near 2.7%.
gsp ag: gsp mutant agonism | gsp mutant cells, cAMP HTRF, 30 min | 0.13% of 340,000 active | AID 624287 | Potency, µM (series often up to 76.9 µM), for the others: at the top dose activation (cAMP increase), hits mostly activators; active = well fitted activation curve with a large enough effect; inconclusive = small, poorly fitted or top-dose-only effect, or another doubt; inactive = no such curve, though single readings can be large or run the other way; cell line not stated here;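 note: phosphodiesterase inhibitor Ro 20-1724 added with compounds to block cAMP breakdown; potency is the fitted concentration of half-maximal effect; nearly all actives have a fitted effect of over 60% in size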
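Cells in DMEM/10% FBS with G418 were pretreated with compounds in DMSO plus […] (300 uM stock) for 30 min at 37C. cAMP was measured by HTRF (cAMP-d2 plus anti-cAMP antibody-K) after 30 min at room temperature.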
ClpP mod: qHTS Assay for Activators of ClpP; 1.9% of 340,000 active; AID 651965, 2013; Potency, µM (top dose mostly 57.5 µM), without a hit: top-dose activity change, negative = active; ATP-dependent Clp protease proteolytic subunit (Bacillus subtilis (strain 168)), P80244; purified B. subtilis ClpP, FRET peptide cleavage, 20 min; active = well fitted falling curve with a large enough effect; inconclusive = small, poorly fitted or top-dose-only effect; inactive = no such curve, though single readings can be large or run the other way; note: potency is the fitted concentration of half-maximal effect; the source files actives as falling curves though it sought activators and does not explain the sign; nearly all actives have a fitted effect of over 65% in size
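FRET quenching reversal measured ClpP activation: 10 microg/mL B. subtilis ClpP at pH 8 with the FRET-FV decapeptide, read at 430 nm after 320 nm excitation. The 20-min minus 0-min signal was scaled between DMSO/no-enzyme wells and ADEP (5.8 microM final).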
RXFP1 ag: RXFP1 (human) receptor agonism; 0.3% of 370,000 active; HEK293T-RXFP1 cAMP TR-FRET, 30 min; response scale: percent of porcine relaxin response, buffer zero; Potency, µM (highest dose often 57.5 µM), inactives show at the highest dose activation, usual class: activators; Q9HBX9; active = well fitted activation curve with a large enough effect; inconclusive = small, poorly fitted or top-dose-only effect; note: potency is the fitted concentration of half-maximal effect; % is set by controls: 0 for no effect and ±100 for the full control effect; nearly all actives have a fitted effect of over 60% in size
Target sequence (Q9HBX9 whole entry, looked up): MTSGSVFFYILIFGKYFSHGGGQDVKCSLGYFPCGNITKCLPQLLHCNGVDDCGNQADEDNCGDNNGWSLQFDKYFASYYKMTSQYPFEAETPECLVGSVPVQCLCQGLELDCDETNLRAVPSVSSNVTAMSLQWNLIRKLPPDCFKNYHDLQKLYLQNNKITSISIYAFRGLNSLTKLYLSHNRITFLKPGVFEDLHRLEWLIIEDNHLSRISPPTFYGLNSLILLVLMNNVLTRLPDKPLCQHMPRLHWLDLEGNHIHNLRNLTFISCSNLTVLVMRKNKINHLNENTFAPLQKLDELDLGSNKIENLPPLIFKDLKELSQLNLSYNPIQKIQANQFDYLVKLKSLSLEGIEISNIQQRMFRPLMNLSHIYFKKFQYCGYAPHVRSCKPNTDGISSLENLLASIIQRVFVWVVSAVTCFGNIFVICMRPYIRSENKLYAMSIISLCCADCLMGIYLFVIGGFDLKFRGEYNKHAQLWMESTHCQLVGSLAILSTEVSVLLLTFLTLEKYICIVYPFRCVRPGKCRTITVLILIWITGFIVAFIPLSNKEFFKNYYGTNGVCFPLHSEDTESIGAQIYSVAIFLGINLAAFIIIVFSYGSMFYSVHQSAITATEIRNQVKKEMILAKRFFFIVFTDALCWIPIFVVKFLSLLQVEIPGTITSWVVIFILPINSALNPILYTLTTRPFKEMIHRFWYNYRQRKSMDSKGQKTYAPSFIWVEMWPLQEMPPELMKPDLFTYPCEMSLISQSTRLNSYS
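cAMP rise read by TR-FRET after 30 min, 37C compound exposure (up to 58 uM) in RXFP1-transfected HEK293 cells with Ro 20174 present. EC50 from Hill-equation fits, with 29 nM porcine relaxin as 100% and buffer as basal.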
RXFP1 antag: antagonists of human relaxin receptor RXFP1; Q9HBX9; HEK293-RXFP1, relaxin-stimulated cAMP HTRF, 30 min; active compounds read low; activity change, negative = inhibition, % at 57.5 µM; 0.59% of 350,000 active; AID 1259400;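 active = activity change of -60% or lower, but not beyond a set lower limit; inconclusive = change between -60% and -40%, or beyond the set limit; inactive = change above -40%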; note: % is set by controls: 0 for no effect and ±100 for the full control effect
Akt phos inh: Akt phosphorylation inhibition; Neuro2A IGF-stimulated pAkt S473 HTRF, 20 min; active compounds read low; activity change, % for hits at 50 µM; 0.32% of 360,000 active; in the data active = activity change below about -80%; inconclusive = mostly about -51% to -80%; note: % is set by controls: 0 for no effect and ±100 for the full control effect
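Neuro2A cells (4,500/well, DMEM with 0.5% FBS) were treated with compound at a single 50 µM final concentration, stimulated with 6 nM IGF for 20 min at 37 °C, and lysed. Phospho-Akt Ser473 was read by HTRF as 665/615 ratio ×10^4.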
gsp antagonist: antagonists of gsp mutant (McCune-Albright syndrome) | gsp-mutant cells, cAMP HTRF, 30 min | Potency, µM (doses to about 76.9 µM), for the others: at the top dose activity change, negative = inhibition, most hits filed as inhibitors | 0.4% of 340,000 active | AID 624288; calls by dose curve; cell line not stated here;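 note: intracellular cAMP measured with PDE inhibitor Ro 20-1724 present during compound exposure; potency is the fitted concentration of half-maximal effect; % is set by controls: 0 for no effect and ±100 for the full control effect; nearly all actives have a fitted effect of over 65% in size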
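G418-selected cells were plated in DMEM/10% FBS for 16-24 h at 37C, then treated with compounds plus the PDE inhibitor […] (300 uM solution added) for 30 min at 37C. Intracellular cAMP was measured by HTRF after 30 min lysis at room temperature.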
Active calls of the source: *; [ ] = another dose, or the depositor's remark.

Results for CN1CCN(C(=O)c2ccc3c(c2)N(Cc2c(F)cccc2Cl)C(=O)c2ccccc2S3)CC1 ?
ClpP mod: -3.9%; RXFP1 ag: -0.2%

How did Nn1c(SCC(=O)N2CCCCCC2)nnc1-c1ccncc1 do in these assays?
gsp ag: 7.4%; ClpP mod: 0.0%; RXFP1 ag: 0.6%; RXFP1 antag: -2.6; Akt phos inh: inactive; gsp antagonist: 3.1%

Results for CCCCOc1ccccc1NC(=O)c1ccco1 ?
gsp ag: 13.6%; ClpP mod: 12.6µM*; RXFP1 ag: 1.5%; RXFP1 antag: -15.5; Akt phos inh: inactive; gsp antagonist: 1.1%

Results for N#Cc1c(-c2ccccc2)cc(-c2ccc(O)cc2)nc1N ?
gsp ag: 25.4%; ClpP mod: 4.2%; RXFP1 ag: 2.8%; RXFP1 antag: -2.1; Akt phos inh: inactive; gsp antagonist: -8.9%

Results for COc1ccc(C(CNC(=O)c2cc(S(=O)(=O)N3CCCC3)ccc2Cl)N2CCCC2)cc1 (configuration not stated) ?
gsp ag: -4.5%; ClpP mod: -1.2%; RXFP1 ag: -0.1%; RXFP1 antag: -4.0; Akt phos inh: inactive; gsp antagonist: 5.3%

Results for CC(=O)OCCNc1cc(Sc2nc3ccccc3[nH]2)c2nonc2c1[N+](=O)[O-] ?
gsp ag: inconclusive; ClpP mod: -2.7%; RXFP1 ag: 4.6%; RXFP1 antag: -77.7*; Akt phos inh: inactive; gsp antagonist: inconclusive

Results for CCN(CC)C(=O)C1CCCN(C/C=C/c2ccccc2)C1 (configuration not stated) ?
gsp ag: 5.4%; ClpP mod: 0.7%; RXFP1 ag: 2.2%; RXFP1 antag: -5.8; Akt phos inh: -104.6%*; gsp antagonist: 8.5%

How did CCc1ccc(N2CC(C(=O)OCC(=O)Nc3ccc(C(C)=O)cc3)CC2=O)cc1 (configuration not stated) do in these assays?
gsp ag: 3.7%; ClpP mod: 1.7%; RXFP1 ag: -0.2%; RXFP1 antag: -1.5; Akt phos inh: inactive; gsp antagonist: -2.3%

What do the screens show for `CCOC(=O)CS(=O)(=O)c1nc(-c2ccccc2)cc(C(F)(F)F)n1`?
gsp ag: 11.9%; ClpP mod: -7.9%; RXFP1 ag: 0.3%; RXFP1 antag: -77.6*; Akt phos inh: inactive; gsp antagonist: 5.5%[15.4 µM]

What do the screens show for `CC(C)(Oc1ccc(Br)cc1)C(=O)Nc1cc(-c2nc3ccccc3[nH]2)ccc1Cl`?
ClpP mod: 4.0%; RXFP1 ag: 1.4%

What do the screens show for `Cc1cccc(OCCSc2nc3ccc(NC(=O)c4cccs4)cc3s2)c1`?
ClpP mod: 20µM*; RXFP1 ag: 2.4%

Results for CCCNC(=O)c1nnsc1S(=O)c1ccc(Cl)cc1 (configuration not stated) ?
gsp ag: 13.9%[15.4 µM]; RXFP1 ag: 1.0%; RXFP1 antag: -71.2*; Akt phos inh: inactive; gsp antagonist: inconclusive

What do the screens show for `COc1ccc(Cc2nc3ccc(C(=O)NCCn4ccnc4C)cc3o2)cc1OC`?
gsp ag: 2.4%; ClpP mod: 31.6µM*; RXFP1 ag: -0.8%; RXFP1 antag: -2.1; Akt phos inh: inactive; gsp antagonist: 8.6%

What do the screens show for `CCOc1ccc(CNC(=O)Nc2ccc3c(c2)N(C)C(=O)c2ccccc2S3)cc1`?
ClpP mod: -5.0%; RXFP1 ag: 5.2%; RXFP1 antag: 14.5

What do the screens show for `CCOC(=O)C1CCN(C(=O)c2cccs2)CC1`?
gsp ag: -5.0%; ClpP mod: -1.6%; RXFP1 ag: 6.1%; RXFP1 antag: 19.9; Akt phos inh: inactive; gsp antagonist: -4.5%

What do the screens show for `CCc1ccc(CNC(=O)c2ccc3nc(C(C)C)oc3c2)cc1`?
ClpP mod: 0.2%; RXFP1 ag: -0.4%; RXFP1 antag: -15.8

How did C=CC(=O)N1C/C(=C/c2ccc(F)cc2)C(=O)/C(=C\c2ccc(F)cc2)C1 do in these assays?
gsp ag: 10.3%; ClpP mod: -0.5%; RXFP1 antag: -79.8*; Akt phos inh: inactive; gsp antagonist: 4.9%

Results for O=C(CSc1ccc2nnc(-c3cccnc3)n2n1)Nc1ccccc1F ?
gsp ag: inconclusive; ClpP mod: -9.0%; RXFP1 antag: 6.3; Akt phos inh: inactive

Results for O=C(CSc1nnc(N2CCCC2)n1-c1ccccc1Cl)N1CCN(c2ccccn2)CC1 ?
gsp ag: -11.2%; ClpP mod: inconclusive; RXFP1 ag: -0.1%; RXFP1 antag: -1.1; Akt phos inh: inactive; gsp antagonist: -5.7%

Results for CCc1nn2c(=O)cc(COC(=O)c3ccccc3NC(=O)C3CCCCC3)nc2s1 ?
ClpP mod: -5.6%; RXFP1 ag: 2.9%; RXFP1 antag: 8.9

What do the screens show for `CN(C)c1ccc(-c2nc3n(n2)C(c2cccnc2)C2=C(CC(C)(C)CC2=O)N3)cc1` (configuration not stated)?
gsp ag: -20.7%; ClpP mod: 14.1µM*; RXFP1 ag: -3.1%; RXFP1 antag: 6.8; Akt phos inh: inactive; gsp antagonist: -21.1%

What do the screens show for `CCOc1ccc(-c2cc(C(=O)N3CCN(C)CC3)c3ccccc3n2)cc1`?
gsp ag: 11.4%; ClpP mod: 28.2µM*; RXFP1 ag: -2.8%; RXFP1 antag: -7.4; Akt phos inh: inactive; gsp antagonist: -6.8%

Results for CC(C)Oc1ccc(CCNC(=O)C2CCC(=O)N(C3CCCCCC3)C2)cc1 (configuration not stated) ?
gsp ag: inconclusive; ClpP mod: 1.6%; RXFP1 ag: 3.0%; RXFP1 antag: -5.3; Akt phos inh: inactive; gsp antagonist: -0.9%

How did COc1cccc(C(=O)NC2CC(C)(C)Cc3c2cnn3-c2cccc(F)c2)c1OC (configuration not stated) do in these assays?
gsp ag: 12.4%[15.4 µM]; ClpP mod: 14.1µM*; RXFP1 ag: 0.5%; RXFP1 antag: 3.1; Akt phos inh: inactive; gsp antagonist: -10.6%

How did CC(C)(C)C(=O)OCCNc1nc(-c2ccccc2)nc2ccccc12 do in these assays?
gsp ag: inconclusive; ClpP mod: 3.3%; RXFP1 ag: 0.0%; RXFP1 antag: inconclusive; Akt phos inh: inactive; gsp antagonist: 50.1µM*

Results for O=C(OCC(=O)N1CCN(c2ccc(F)cc2)CC1)c1cnc2ccccc2n1 ?
gsp ag: 8.6%; ClpP mod: 2.7%; RXFP1 antag: -6.0; Akt phos inh: inactive; gsp antagonist: -9.2%

Results for O=C(c1ccc(F)cc1)N1CCCCC(Sc2nnnn2-c2ccccc2)C1=O (configuration not stated) ?
gsp ag: 26.5%; ClpP mod: 28.2µM*; RXFP1 ag: 1.3%; RXFP1 antag: -7.3; Akt phos inh: inactive; gsp antagonist: -3.3%

Screens (PubChem BioAssay)
